# Assay outcomes (PubChem BioAssay)
# HCV inh: inhibitors of hepatitis C virus infection. Huh7.5.1 HCVcc-Cre infection, luciferase reporter, 44 h. actives 3.4% (n = 340,000). AID 651820. Potency, µM (top dose mostly 41.8 µM), inactives show at the highest dose activity change, negative = inhibition, most hits filed as inhibitors; active means well fitted inhibition curve with a large enough effect; inconclusive means small, poorly fitted or top-dose-only effect, or another doubt; inactive means no such curve, though single readings can be large or run the other way; further: potency means the concentration at half of the fitted maximal effect
#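 Antiviral activity was scored by luciferase reporter output from cells infected with HCVcc-Cre (~0.5 moi) in presence of compound, 44 h infection period, cells seeded 1,000/well 4 h prior.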
# HCMV inh: human cytomegalovirus inhibition | HFF cells, HCMV-luciferase reporter, 72 h; active compounds read low | activity change, negative = inhibition, % at 57.5 µM | actives 4.5% (n = 410,000) | AID 1259415; in the data active means activity change below about -60%; inconclusive means no clear call, values can overlap the other calls; inactive means above about -39%
#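 After 16 h attachment at 37C, HFF cells received test compound and HCMV-luciferase (1 PFU/cell); reporter luminescence read 72 h later, data normalized against buffer-only and known inhibitor Salinomycin.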
# Vaccinia Venus: inhibitors of vaccinia virus (Venus reporter); Vaccinia virus Venus reporter expression, fluorescence; Potency, µM (top dose mostly 36.5 µM), for inactives: at the top dose activity change, negative = inhibition, usual class: inhibitors; actives 0.46% (n = 330,000); AID 720580; calls by dose curve; tested in A549 cells; further: potency means the concentration at half of the fitted maximal effect; nearly all actives have a fitted effect of over 30% in size
# VACV mCherry inh: inhibitors of vaccinia virus infection (mCherry reporter signal); Vaccinia virus mCherry reporter infection, fluorescence; Potency, µM (top dose mostly 36.5 µM), without a hit: at the highest dose activity change, negative = inhibition, actives largely listed as inhibitors; actives 0.63% (n = 310,000); AID 720579; calls by dose curve; tested in A549 cells; further: potency means the concentration at half of the fitted maximal effect; nearly all actives have a fitted effect of over 35% in size
# Lassa entry inh: inhibitors of Lassa virus binding or cell entry. actives 1.2% (n = 300,000). Lassa virus pseudotype entry inhibition, cell reporter. Potency, µM (doses to about 37.9 µM), without a hit: at the highest dose activity change, negative = inhibition, usual class: inhibitors; calls by dose curve; tested in HEK293 cells; further: potency means the concentration at half of the fitted maximal effect; nearly all actives have a fitted effect of over 50% in size
# Marburg entry inh: inhibitors of Marburg virus binding or cell entry | Marburg virus pseudotyped entry inhibition, cell reporter | actives 1.8% (n = 300,000) | Potency, µM (top dose mostly 37.8 µM), inactives show at the top dose activity change, negative = inhibition, most hits filed as inhibitors; calls by dose curve; tested in HEK293 cells; further: potency means the concentration at half of the fitted maximal effect
# * hit, by the source's call; i = inactive; ? = inconclusive; / = no result given; [ ] = another dose, or the depositor's remark. Rows were chosen to be rich in hits. Some 7.8% of all compounds tested hit in one or more screens of this group. On the % scale 0 is the no-effect control and ±100 the full control effect.
SMILES,HCV inh,HCMV inh,Vaccinia Venus,VACV mCherry inh,Lassa entry inh,Marburg entry inh
CCOC(=O)c1cc(-c2ccc(OC)cc2)n(CCC(=O)NCc2ccc(OC)cc2)c1C,/,13,-4%,0%,-23%[46.1 µM],/
Nc1cc(=O)[nH]c(=O)n1-c1cccc(F)c1,4%,-84*,-4%,i,15%,-2%[46.1 µM]
COC(=O)c1cccc(C23CC4(C2)[C@H](CN(Cc2ccc(C(F)(F)F)cc2)[C@@H]4c2ccccc2)C3c2ccc(Cl)nc2)c1 (stereo not given in full),21%,-35,-12%,-4%,/,/
COc1ccc(CCC(=O)NCCc2csc(-c3ccc(F)cc3)n2)cc1,/,42,-5%[7.34 µM],-11%[7.34 µM],12%[46.1 µM],/
CC(C)(C)OC(=O)N1CCC(N2CCN(Cc3ccccc3)C(=O)C2=O)CC1,/,16,-9%,-10%,-8%[46.1 µM],/
CC[C@]12c3[nH]c4cc(CCC(=O)N(C)C)ccc4c3CCN1C(=O)[C@@H](CC(=O)NCc1cccc(C(F)(F)F)c1)C[C@@H]2C(=O)N1CCN(C(=O)c2ccco2)CC1,-5%[8.37 µM],-19,11%,22%,/,5%
CC(=O)c1cn(CC(=O)Nc2ccccc2)c2ccccc12,?,-73*,/,/,?,?
CCOc1ccc(CN(C)C(=O)[C@H](Cc2ccccc2)NC(=O)OCc2ccccc2)cc1OC,?,-13,-27%,?,8.9µM*,4.5µM*
COc1ccc(NS(=O)(=O)c2cc(NC(=O)c3ccco3)ccc2N2CCCC2)cc1,10µM*,-12,-7%,-17%,?,?
COc1ccc(-n2c(C)c(C(C)=O)c3cc(OC(=O)c4ccc(C)cc4)ccc32)cc1,/,-75*,0%,-2%,-24%[46.1 µM],/
O=[N+]([O-])c1cnn(-c2nc(-c3ccco3)cc(C(F)(F)F)n2)c1,-24%,-97*,1%,-10%,?,-2%
CN1CCC(N2CCN(C3CN(Cc4ccc(F)cc4)S(=O)(=O)C3)CC2)CC1 (stereo not given),/,15,-1%,26%,/,/
O=C(Nc1cccc(NC(=O)c2ccc(-c3ccc(Br)cc3)o2)c1)c1ccccc1,-14%,-40,-26%,/,-1%,?
Cc1cccc(N(CC(=O)Nc2ccccc2C(F)(F)F)S(=O)(=O)c2ccccc2)c1C,/,-26,-15%,-11%,?,?
CCCCCCCCCn1c2c(c(=N)c3c1CCC3)CCC2,0.89µM*,/,?,?,1.4µM*,?
COc1cc(OC)c(NS(=O)(=O)c2ccc3c(c2)NC(=O)CCS3)cc1Cl,/,-63*,-14%,-18%,-28%[46.1 µM],/
CCc1ccc(CN(C(=O)COc2c(C)cccc2C)C2CCS(=O)(=O)C2)cc1 (stereo not given),-21%,-109*,/,/,/,/
CC(C)c1cccc(NC(=O)COC(=O)c2ccccc2OCc2cccc(Br)c2)c1,/,/,-14%,-16%,/,/
CN(C)CC(C)(O)c1ccc2c(c1)CN(Cc1cnn(-c3ccccc3)c1)CCO2 (stereo not given),/,/,13%,-13%,/,/
Cc1ccc(CNC(=O)c2ccc(NC3=NC4CS(=O)(=O)CC4S3)cc2)cc1 (stereo not given),11%,-68*,-8%,i,/,/
Cc1ccc(-n2c(=O)cc(N3CCN(c4ccccc4Cl)CC3)[nH]c2=O)cc1,/,3,-12%,-2%,2%[46.1 µM],/
CCOC(=O)N1CCC(n2c(SCC(=O)N3CCCC3)nc3ccccc3c2=O)CC1,?,-22,/,/,?,-19%
COc1ccccc1NC(=S)NNC(=O)c1cc(C)nn1C,-3%,-103*,-7%,-2%,2%,?
CCOC(=O)c1c(-c2ccccc2)csc1NC(=O)C1CCCO1 (stereo not given),10µM*,10,-9%,i,-21%,-19%
Cc1ccc(N2CCN(C(=O)Nc3cccc([N+](=O)[O-])c3)CC2C)cc1 (stereo not given),-26%,-65*,-27%,-29%,?,?
SMILES,HCV inh,HCMV inh,Vaccinia Venus,VACV mCherry inh,Lassa entry inh,Marburg entry inh
CN(C)c1ccc(C2=Cc3ccccc3C2)cc1,/,/,-6%,-3%,/,/
O=C1CCC[C@@H]2CC(N(Cc3cc4ccccc4s3)c3ccccc3)C[C@@H]3CCN1[C@H]23 (stereo not given in full),/,/,-11%,i,/,/
CCOc1ccc(C(C)C)cc1S(=O)(=O)Nc1cccc(-c2ccc(N3CCOCC3)nn2)c1,/,-5,?,?,2%[46.1 µM],/
CCOC(=O)c1c(-c2ccccc2)nc2ccccn12,-7%,-63*,/,/,?,3%
COc1ccc(-c2c(C)[nH]n3c(=O)c(Cc4ccccc4)c(C)nc23)cc1,-16%,-88*,?,?,?,?
CC(c1ccccc1)n1c(-c2cccs2)nc2c(c(=O)c3ccccc3n2C)c1=O (stereo not given),14µM*,5,-11%,-1%,5%,1%
COCCNCCCCOc1ccc(Br)cc1C,10µM*,-9,-8%,-14%,?,?
O=[N+]([O-])c1ccc2c(c1)-c1ccccc1C2O (stereo not given),/,-27,-13%,-13%,/,/
Cc1cccc(C)c1NC(=O)C(C(C)C)N1C(=O)C(=O)c2ccccc21 (stereo not given),/,33,/,/,/,/
Cc1cccc(Nc2nc3c(s2)CCCC3)c1,-8%,63,-16%,-27%,?,?
NC(N)=N/N=C/c1ccc(OCc2ccccc2)c(OCc2ccccc2)c1,?,-103*,-15%,?,?,?
Cc1cnc(-n2ncc(C(=O)NCCc3ccncc3)c2-c2cccs2)nc1-c1ccc(F)cc1,/,/,-19%,-3%,/,/
Cc1nnc(N2CCCC(C(=O)NCc3ccccc3F)C2)c2nn(-c3ccccc3)c(C)c12 (stereo not given),-16%,-20,/,/,/,/
CCOC(=O)c1cnc(SCC(=O)Nc2cc(OC)ccc2OC)nc1N,6.3µM*,7,?,-19%,8%,?
C=CCn1c(SCC(=O)c2[nH]c(C)c(C(=O)OCC)c2C)nc2scc(-c3ccc(OC)c(OC)c3)c2c1=O,?,-100*,-5%,-3%,-25%,?
COc1ccccc1C(=O)N1CCCCC1CCN1CCOCC1 (stereo not given),/,-38,-9%,-11%,14%[46.1 µM],13%[46.1 µM]
CCCCc1ccc(NC(=O)CSC2=NN3CCCC(=O)N=C3S2)cc1,11µM*,-39,-4%,13%,?,?
